Records with an inconclusive call do not appear. Unmarked numbers belong to inactive results. Activity calls are given as the source filed them. Calls come from the whole dose curve; as a rule, active = well fitted cell-killing curve with a large enough effect; inconclusive = small, poorly fitted or top-dose-only effect, or effect the other way; inactive = no such curve, though single readings can be large or run the other way.

By viability is commonly meant a read-out of living cells in per cent, often relative to untreated cells.
Potency is the fitted concentration of half-maximal effect.

The assay is described as follows: Quantitative highthroughput screen to assess conditional lethalithy of NOMO1 cells grown in Human Plasma-Like Medium with dialyzed fetal bovine serum (HPLM+ds) (AID 1963878). Note: nearly all actives have a fitted effect of over 35% in size. To be noted: NOMO1 AML cells in HPLM+ds, CellTiter-Glo viability, 48 h; series mostly up to 45.8 µM; viability: at the top concentration. From the text: Assay Provider: Jason Cantor Ph.D.
Department of Biochemistry
University of Wisconsin-Madison, Madison, WI, USA
Chemical screening studies have identified drug sensitivities across hundreds of cancer cell lines but most putative therapeutics fail to translate. Discovery and development of drug candidates in models that more accurately reflect nutrient levels in human blood is a major challenge. Here we performed high-throughput screens in conventional versus Human Plasma-Like Medium (HPLM) to identify compounds that were "missed" when screening using the artificial culture condition. Sets of conditional anticancer compounds spanned phases of clinical development and included non-oncology drugs were assessed. […] We also traced conditional phenotypes for several chemotherapeutics to availability of HPLM-specific metabolites and confirmed others for compounds whose reported targets are encoded by nonessential genes. Our findings establish generalizable strategies for exploiting conditional lethality in HPLM to reveal therapeutic candidates and mechanisms of action in cancer cells.
Described herein are the results of each viability screens against three cell lines: NOMO1 (an acute myeloid leukemia cell line); P12-Ichikawa (a T-cell acute lymphoblastic leukemia); and SEM (a B-cell ALL). Each assay was screened using 3 different cell culture media: homemade human plasma-Like medium with 10% dialyzed fetal bovine serum (HPLM+ds); RPMI1640 with 10% untreated FBS and 5mM glucose (RPMI+s); and RPMI1640 with 10% dialyzed fetal bovine serum and 5 mM glucose (RPMI+ds).
PROTOCOL TABLE (as described by Inglese J, Shamu CE and Guy RK. 2007)
SEQUENCE No. (e.g., 1, 2, 3, etc.); […] (e.g., Cells, Incubation, Reagent, etc.); VALUE and DESCRIPTION.
1; Cells; 5 uL; white, solid bottom 1536-well Greiner assay plate.
2; Compounds; 23 nL; Kalypsis pin tool (Wako USA) equipped with a 1536-well pin head to transfer to the assay plates.
3; Incubation; 48 hours; 37C incubation.
4; Reagent; 3 uL; CellTiter Glo (Promega).
5; Incubation; 5 min, room temperature
6; Detection; Luminescence, Viewlux PerkinElmer.
NOTES (numbers refer to Sequence numbers above)
1. Briefly, 5 ul of cell reagent was dispensed using a Multidrop Combi Dispenser. The NOMO1 and SEM cells were plated at 500 cells/well and the P12-Ichikawa line at 1000 cells/well.
2. After seeding the cells, 23 nL of MIPE 4.1 library compounds (in DMSO) were added to each plate using a Kalypsys 1536 Pintool dispenser. Bortezomib at final concentration of […] and DMSO were added to each plate as positive and negative controls respectively. For each screen, MIPE 4.1 compounds were added over an eleven-point concentration range […] in 3-fold dilutions.
3. Each plate was covered with a stainless steel gasketed lid to prevent evaporation and incubated for 48 hour at 37C, 95% relative humidity, and 5% CO2.
4-5. Three microliter CellTilter-GloTM luminescent substrate mix (Promega) reagent was added to the assay plate and incubated at room temperature for 5 min.
6. The luminescence signal was measured using a ViewLux (PerkinElmer) multiplate reader with a 2 second exposure time per plate. Data for each compound were normalized as percent viability such that measurements for DMSO and the empty well controls in each plate were defined as 100% and 0%, respectively.
On the technique in general: Cellular ATP, detected with luciferase, serves as a proxy for viable cell number.
Consider `Cc1ccc(F)c(NC(=O)Nc2ccc(-c3cccc4[nH]nc(N)c34)cc2)c1`, for which the “viability” value was 77.7%.

As to `Clc1ccc(C(Cn2ccnc2)OCc2ccc(Sc3ccccc3)cc2)c(Cl)c1` (stereo not given), the “viability” value is 86.7%.

Take `Nc1ccc(S(=O)(=O)Nc2ccnn2-c2ccccc2)cc1`: the “viability” value was 107%. With `CC(C)c1cc(-c2n[nH]c(=O)n2-c2ccc3c(ccn3C)c2)c(O)cc1O`, the Potency is 0.105 µM (active). Consider `COc1ccc2cc1Oc1ccc(cc1)C[C@H]1c3cc(c(OC)cc3CCN1C)Oc1c(OC)c(OC)cc3c1[C@H](C2)N(C)CC3`, for which the “viability” value was 77.4%. As to `Cc1cc(CS(=O)(=O)c2ccccc2)cc(OCc2ccc(CN3CCC[C@H]3CO)cc2)c1`, the Potency is 0.662 µM (active). As for `CN1CCC(CNc2ccc3ncc(-c4cccc(OC(F)(F)F)c4)n3n2)CC1`, the Potency is 18.7 µM (active). The same measure, in the same setting: as for `COC1=C2C[C@@H](C)C[C@H](OC)[C@@H](O)[C@@H](C)C=C(C)[C@H](OC(N)=O)[C@@H](OC)C=CC=C(C)C(=O)NC(=CC1=O)C2=O`, the figure is 18.7 µM (active); as for `Nc1nc(F)nc2c1ncn2[C@@H]1O[C@H](COP(=O)(O)O)[C@@H](O)[C@H]1O`, 9.35 µM (active). With `CC(C)c1ccc(Cn2ccc3c4c(N)nc(NC5CC5)nc4ccc32)cc1`, the Potency is 1.05 µM (active). For the compound `O=C(O)c1ccc(Nc2ncc3c(n2)-c2ccc(Cl)cc2C(c2c(F)cccc2F)=NC3)cc1`, the Potency was 0.59 µM (active). As for `CCN(CC)C(=S)SSC(=S)N(CC)CC`, the Potency is 3.32 µM (active). As for `O=P(O)(O)C(O)(Cc1cccnc1)P(=O)(O)O`, the “viability” value was 103%. With `N#CC(=C1Nc2ccccc2S1)c1ccnc(OCc2ccc(CN3CCOCC3)cc2)n1`, the Potency is 6.62 µM (active). As for `CC(=O)N[C@@H]1[C@H](O[C@@H]2c3ccc(c(Cl)c3)Oc3cc4cc(c3O[C@H]3O[C@H](CO)[C@@H](O)[C@H](O)[C@H]3NC(=O)CCCCCCCC(C)C)Oc3ccc(cc3Cl)C[C@H]3NC(=O)[C@H](N)c5ccc(O)c(c5)Oc5cc(O)cc(c5)[C@H](NC3=O)C(=O)N[C@H]4C(=O)N[C@H]3C(=O)N[C@@H]2C(=O)N[C@@H](C(=O)O)c2cc(O)cc(O[C@H]4O[C@H](CO)[C@@H](O)[C@H](O)[C@H]4O)c2-c2cc3ccc2O)O[C@H](CO)[C@@H](O)[C@@H]1O`, the “viability” value was 106%. Regarding `CC(C)OC(=O)C1=CN(C(=O)c2ccc(F)c(F)c2)CC(C)(C)c2c1[nH]c1ccccc21`, the “viability” value is 98.3%. Turning to `NC(=O)c1ncn([C@@H]2O[C@H](CO)[C@@H](O)[C@@H]2O)c1N`, the “viability” value was 78.2%. With `Cn1cc(-c2ccncc2)c(-c2ccc(OCc3ccc4ccccc4n3)cc2)n1`, the “viability” value is 83.8%. Turning to `CN(c1nccc(=O)[nH]1)C1CCN(c2nc3ccccc3n2Cc2ccc(F)cc2)CC1`, the “viability” value was 81%. Consider `C[C@H](NC(=O)Cc1cc(F)cc(F)c1)C(=O)N[C@H](C(=O)OC(C)(C)C)c1ccccc1`, for which the “viability” value is 103%. Take `Cc1ncc([N+](=O)[O-])n1CCO`: the “viability” value is 97%. For the compound `NC[C@H]1O[C@H](O[C@@H]2[C@@H](O)[C@@H](O[C@H]3O[C@H](CO)[C@@H](O)[C@H](N)[C@@H]3O)[C@H](N)C[C@@H]2N)[C@H](O)[C@@H](O)[C@H]1O`, the “viability” value is 98.9%. For the compound `O=c1oc2cc(O)ccc2s1`, the “viability” value is 91.4%.

For the compound `NC(=O)Cc1cccc(C(=O)c2ccccc2)c1N`, the “viability” value is 105%. Turning to `CON(C)C(=O)N1N=C(c2cc(F)ccc2F)S[C@]1(CCCN)c1ccccc1`, the “viability” value is 18.4%. With `O=C1c2c(O)cc(O)cc2OC(c2ccc(O)c(O)c2)C1O` (stereo not given), the “viability” value is 106%. Take `CCN(c1ccccc1)c1cc(NC)[n+](C)c(C)n1`: the “viability” value is 107%. For the compound `CC[C@H]1OC(=O)[C@H](C)[C@@H](O[C@H]2C[C@@](C)(OC)[C@@H](O)[C@H](C)O2)[C@H](C)[C@@H](O[C@@H]2O[C@H](C)C[C@H](N(C)C)[C@@H]2O)[C@](C)(O)C[C@@H](C)CN(C)[C@H](C)[C@@H](O)[C@]1(C)O`, the “viability” value was 71.9%. Consider `COC(=O)[C@@H]1CC2=CC(=O)CC[C@]2(C)[C@@]23O[C@@H]2C[C@@]2(C)[C@H](CC[C@@]24CCC(=O)O4)[C@@H]13`, for which the “viability” value is 99.7%. In the case of `c1coc(CNc2ncnc3nc[nH]c23)c1`, the “viability” value was 85.1%. Take `CCOC(=O)[C@H](CCc1ccccc1)N[C@H]1CCc2ccccc2N(CC(=O)O)C1=O`: the Potency is 16.6 µM (active). In the case of `CS(=O)(=O)c1ccc(C(=O)Nc2ccc(Cl)c(-c3ccccn3)c2)c(Cl)c1`, the “viability” value was 114%. For `O=c1[nH]nc(Sc2ncc([N+](=O)[O-])s2)n1-c1ccc2c(c1)OCCO2`, the Potency was 9.35 µM (active). On to `O=c1cc(CN2CCOCC2)occ1OCCCCCSc1ccnc2cc(C(F)(F)F)ccc12`, for which the “viability” value is 94.6%. `C=CCNC1=C2C[C@@H](C)C[C@H](OC)[C@@H](O)[C@@H](C)C=C(C)[C@H](OC(N)=O)[C@@H](OC)C=CC=C(C)C(=O)NC(=CC1=O)C2=O`: the Potency was 5.9 µM (active).

In the case of `O=C(O)c1ccc2c(c1)nc(Nc1cccc(Cl)c1)c1ccncc12`, the Potency was 4.69 µM (active).

With `Cc1cnc(NC(=O)C2=C(O)c3ccccc3S(=O)(=O)N2C)s1`, the “viability” value was 115%. As to `C[C@H]1[C@H](O)O[C@@H]2O[C@@]3(C)CC[C@@H]4[C@H](C)CC[C@@H]1[C@@]24OO3`, the Potency is 2.09 µM (active).

For `CCCCCN(CCC12CC3CC(CC(C3)C1)C2)C(=O)NCCCc1ccncc1`, the “viability” value was 96.6%.

With `NC1CCC(Nc2nc(Nc3ccc(C(=O)N4CCCCC4)cc3)c3ncn(-c4cccc(F)c4)c3n2)CC1` (stereo not given), the “viability” value is 123%.

For the origin of these results see PubChem BioAssay (NCATS).
